Source: PubChem BioAssay (several laboratories)
FAS TE block – FAS thioesterase domain inhibitors, primary screen, biochemical, fluorescence intensity, uHTS; Fatty acid synthase (Homo sapiens), P49327; recombinant FAS-TE, OMFH fluorogenic substrate, fluorescence endpoint; inhibition, % at 15 µM; 360,000 compounds, 0.67% hits;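 active means compounds whose normalised, plate-corrected inhibition of enzyme fluorescence in the single-dose primary screen is 50% or more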;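 further: 0% = DMSO with enzyme and 100% = substrate without enzyme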
PLC-beta3 inh – human PLC-beta3 inhibitors, primary screen, biochemical, fluorescence; Purified PLC-beta3, fluorogenic substrate; AID 720704, 2013; 1-phosphatidylinositol 4,5-bisphosphate phosphodiesterase beta-3 (Homo sapiens), Q01970; inhibition, % at 12.2 µM; 370,000 compounds, 0.18% hits; in the data active means inhibition above about 11%;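 further: 0% = median of compound wells on plate and 100% = full blocker control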
Cardio protect – cardioprotection against H2O2-induced cell death, primary screen, uHTS, H9c2 cells, ATPLite luminescence. AID 588492, 2011. H9c2 cardiomyocytes, H2O2 injury protection, 2 h. protection from H2O2 cell death, % at 20 µM. 360,000 compounds, 0.63% hits;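 active means compounds giving at least 50% protection of heart cells from peroxide-induced death in the single-dose screen, raw or plate-pattern-corrected value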;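 further: 0% = DMSO wells with peroxide and 100% = DMSO wells without peroxide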
PLCg1 inh – PLC-gamma1 enzyme inhibitors, primary screen, biochemical, fluorescence, purified enzyme | 1-phosphatidylinositol 4,5-bisphosphate phosphodiesterase gamma-1 (Homo sapiens), P19174 | fluorogenic substrate | inhibition, % at 12.2 µM | 370,000 compounds, 0.84% hits | AID 720700, 2013; in the data active means inhibition above about 9.5%
* = called active by the depositor; i = inactive; x = no result given. Compounds with a hit are over-represented: about 2.2% of the library has one in this group of screens.

SMILES	FAS TE block	PLC-beta3 inh	Cardio protect	PLCg1 inh
CC(C)CCN(C(=O)CNC(=O)c1ccco1)C(C(=O)NC1CCCCC1)c1ccco1 (stereo unspecified)	1	1	52*	3
Cn1c(Cc2cccs2)nnc1SCC(=O)Nc1ccc2c(c1)OCO2	x	3	x	-2
O=C1[C@H]2[C@@H](c3ccc(C(F)(F)F)cc3)N[C@]3(CCCN(Cc4ccc(F)cc4)C3=O)[C@H]2C(=O)N1Cc1ccccc1	31	7	67*	2
O=S1(=O)CCC(N=Cc2cc(Br)ccc2O)C1 (stereo unspecified)	-2	4	70*	8
COc1ccc(S(=O)(=O)N2CCC[C@H]2C(=O)N2CCC[C@H]2C(=O)NCc2ccccn2)cc1C	-9	1	x	0
Cc1cccc(/C=N/NC(=O)c2c(-c3ccccc3)noc2C)c1O	17	-20	54*	-8
COc1ccc(C(=O)OCC(=O)NC(=O)NC2CCCC2)cc1OC	-9	0	3	0
COC(=O)c1ccccc1NC(=O)c1cn(-c2ccc(C)c(C)c2)c(=O)c2ccccc12	23	4	22	1
COc1cc(OC)c2cc(C(=O)N/N=C/c3ccccc3O)[nH]c2c1	5	-120	57*	-81
C/C(=C/c1[nH]c(N)[n+](CC2CC2)c1Cc1ccccc1)Cn1[nH]c(=O)n(-c2ccccc2)c1=O	x	-2	x	0
O=C(NC(NC(=S)Nc1ccc(Cl)cc1)C(Cl)(Cl)Cl)c1ccco1 (stereo unspecified)	21	1	-20	1
C[C@@H]1CN([C@@H](C)CO)C(=O)c2ccccc2-c2ccccc2CO[C@@H]1CN(C)Cc1ccc(Cl)c(Cl)c1	x	1	x	3
COC(=O)[C@H](CC(C)C)N(CCc1cn(Cc2ccc(C)cc2)nn1)S(=O)(=O)c1ccccc1Br	x	-3	x	6
O=C(NCc1ccc(F)c(F)c1)C1CCC(CNS(=O)(=O)c2cccc3cccnc23)CC1 (stereo unspecified)	x	-3	x	1
CCOC(=O)C1=C(C)Nc2ccccc2N=C1NC(=O)c1oc2ccccc2c1COC	21	-4	86*	-2
O=C(OCc1cc(=O)n2ccsc2n1)c1ccc(O)cc1O	-5	-6	64*	2
CN(CC(=O)Nc1ccc(F)c(F)c1F)C(=O)C1COc2ccccc2O1 (stereo unspecified)	7	-2	-1	3
COc1ccc(/C=N/NC(=O)CCn2nc(C)cc2C)cc1O	-7	-10	-4	0
O=c1c(-c2ccnn2-c2ccc(F)cc2)cnc2n1CCS2	-7	0	1	-1
COc1ccc2nc(Nc3nc(CSc4nc5ccccc5[nH]4)cc(=O)[nH]3)nc(C)c2c1	-7	4	70*	0
Cc1cccc(NCc2ccc(O)c3ncccc23)c1	-2	-5	58*	-5
O=C(C[C@@H]1C/C=C/CC[C@@H](Cc2ccc(F)cc2)C(=O)O[C@@H](c2ccccc2)CNC1=O)NCCO	11	1	59*	3
CC(=O)Nc1ccc(C(=O)N/N=C/c2cc(Br)cc(Br)c2O)cc1	27	-11	32	-6
CCn1c(SCC(=O)Nc2ccc(Br)cn2)nnc1C1CC1	-4	-7	3	-3
COc1ccc(OC)c(NC(=O)COC(=O)Cc2ccc(Br)cc2)c1	22	-3	-2	-1
SMILES	FAS TE block	PLC-beta3 inh	Cardio protect	PLCg1 inh
O=C1C(Cl)=C(N2CCCCC2)C(=O)C(Cl)=C1c1cnc(N2CCCCC2)s1	78*	x	4	x
Cc1ccc(-c2nnc(SCc3ccc([N+](=O)[O-])cc3)n2-c2ccccc2)cc1	x	-3	x	3
O=C1Nc2ccccc2C1=Nc1cccc([N+](=O)[O-])c1	-8	2	2	-2
COc1cc(C(=O)Nc2cccc(-c3nnc(-c4ccco4)o3)c2)ccc1OC(C)=O	7	-5	79*	7
CC(=O)Nc1ccc(C(=O)Nc2nc(-c3ccccn3)cs2)cc1	-2	-23	70*	-16
Cc1[nH]c2ccccc2c1/C=N/Nc1ccccn1	x	-10	x	-12
COC(=O)c1cc(OC)c(OC)cc1NC(=O)c1ccc(OC)c(OC)c1	3	2	52*	-1
CCN(CC)CCCn1c2c(c(SCC(=O)Nc3cccc(C(C)=O)c3)nc1=O)CCC2	-8	-5	19	2
CC1(C)Cc2c(c(N3CCOCC3)nc3sc(-c4ccc(C(=O)O)o4)c(N)c23)CO1	-4	i	25	i
COc1cccc(OC)c1OCCCCCCN1CCN(C)CC1	-7	-1	0	13*
N#CCC[C@@H]1CC[C@]2(CCCN(Cc3ccc(Cl)cc3)C2)O1	x	-1	x	-2
O=C(Nn1c(C2CCC2)nc2ccccc2c1=O)C1CCC1	1	0	0	0
CCC(c1nnnn1Cc1ccco1)N(Cc1cc2cc(C)cc(C)c2[nH]c1=O)CC1CCCO1 (stereo unspecified)	0	-96	62*	-77
CC(C)(C)OC(=O)C[C@@H]1C/C=C\C[C@@H](CC(=O)N[C@@H](CO)Cc2ccccc2)C(=O)NC[C@@H](c2ccccc2)OC1=O	0	2	65*	3
CCC(=O)Nc1cccc(-c2nnc(-c3cccc(NC(=O)CC)c3)o2)c1	-1	-2	85*	-3
CCOC(=O)N(C)c1c(CC)nc2c(OCc3ccccc3C)cccn12	2	-2	2	0
CC(=O)NC12CC3CC(C1)CC(C(=O)N1CCN(S(=O)(=O)c4cccc(C(F)(F)F)c4)CC1)(C3)C2	-3	-4	-2	1
Cc1cc(OCC(=O)N2CCOCC2)cc2oc(=O)c3ccccc3c12	-2	-203	59*	-153
N#CCCCc1cn(-c2ccc(-c3noc4c3C(=O)N(CC(=O)N3CCOCC3)CC4)cc2)nn1	x	3	x	8
COc1ccc2nc(-c3ccccc3)cc(C(=O)N3CCC3)c2c1	-3	i	5	i
COc1cc(-c2ccc3c(=O)c4ccccc4n(C)c3c2)cc(OC)c1OC	16	-420	88*	-314
O=C(Cn1[nH]c(=O)c2ccccc2c1=O)OCC(=O)c1ccc(Br)cc1	-2	-1	10	2
COc1cc(/C=N/NC(=O)c2ccc(CSc3nc4ccccc4[nH]3)cc2)ccc1O	0	-22	52*	-20
Cc1nc(-c2ccc(O)c(O)c2)cs1	-7	2	61*	3
Cc1cc(C)cc(C(=O)Nc2ccc(NC(=O)c3cccs3)cc2)c1	11	0	49*	1
SMILES	FAS TE block	PLC-beta3 inh	Cardio protect	PLCg1 inh
COc1ccc(-c2nnc3ccc(SCC(=O)Nc4nccs4)nn23)cc1OC	-8	-2	9	-5
CC(C)(C)OC(=O)CNC(=O)c1[nH]cnc1C(=O)NCC(=O)OCc1ccccc1	11	1	105*	1
CCCCn1c(N)c(NCCC(C)C)c(=O)[nH]c1=O	-9	1	-7	-7
Cc1ccc(Cn2cc(CN3CC=CS3(=O)=O)nn2)cc1	x	2	x	-1
CCOc1ccc(/C=N/NC(=O)C(O)c2ccccc2)c(O)c1 (stereo unspecified)	-2	-11	52*	-3
O=C(O)c1ccc2c(c1)C(=O)N(CCC1=CCCCC1)C2=O	-5	-1	7	13*
